Reference: PubChem BioAssay (Tox21)
Values joined by “and” are separate entries in the source; they are usually repeats but may differ in a detail not shown here. Equal values may be shown once. Inconclusive results are not listed. Active and inactive are the calls of the source. Unless noted, the call rests on the fitted dose curve; in most records, active means well fitted curve in the direction sought with a large enough effect in the repeat runs; inconclusive means weak or mixed curves; inactive means no such curve, though single readings can be large; an effect the other way counts as inactive or inconclusive.

Legend:
[1] = qHTS assay for identifying genotoxic compounds that show differential cytotoxicity against isogenic chicken DT40 cell lines with known DNA damage response pathways - Rad54/Ku70 mutant cell line (AID 743015); further: nearly all actives have a fitted effect of over 60% in size
[2] = qHTS assay to identify small molecule antagonists of the androgen receptor (AR) signaling pathway - cell viability counter screen (AID 743033; further: nearly all actives have a fitted effect of over 45% in size)
[3] = qHTS assay to identify small molecule antagonists of the androgen receptor (AR) signaling pathway using the MDA cell line - cell viability counter screen (AID 743041; further: nearly all actives have a fitted effect of over 45% in size)
In short: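 MDA-kb2 AR-luc human breast carcinoma cells (MMTV-luciferase, AR/GR responsive) were treated with compounds plus R1881 agonist for 16 h at 37 °C. Viability was read as CellTiter-Fluor fluorescence in the same wells as the reporter assay.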

[4] = qHTS assay to identify small molecule antagonists of the thyroid receptor (TR) signaling pathway - cell viability counter screen (AID 743064); further: nearly all actives have a fitted effect of over 50% in size
In short: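 Rat GH3 pituitary tumor cells stably expressing two TR response elements driving luciferase were plated, rested 4 h, then dosed with library compounds and T3 (1 nM final). After 23.5 h at 37 °C, CellTiter-Fluor was added for 30 min and fluorescence recorded.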

[5] = qHTS assay to identify small molecule antagonists of the thyroid receptor (TR) signaling pathway (AID 743065); further: nearly all actives have a fitted effect of over 55% in size
In short: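 GH3.TRE-Luc rat pituitary cells carrying two TR response elements driving luciferase were plated for 4 h, given compound plus 1 nM T3 (final), and incubated 23.5 h at 37 C. ONE-Glo luminescence measured reporter inhibition; CellTiter-Fluor fluorescence tracked cytotoxicity.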

[6] = test system: thyroid hormone receptor (rat, GH3 cells); experiment: qHTS assay to identify small molecule agonists of the thyroid receptor (TR) signaling pathway (AID 743066; calls by dose curve)
[7] = qHTS assay to identify small molecule antagonists of the estrogen receptor alpha (ER-alpha) signaling pathway - cell viability counter screen (AID 743074; calls by dose curve;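 further: HEK293 cells carrying ER-alpha-UAS-bla reporter stimulated with 17beta-estradiol; nearly all actives have a fitted effect of over 45% in size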)
[8] = qHTS assay to identify small molecule antagonists of the estrogen receptor alpha (ER-alpha) signaling pathway using the BG1 cell line - cell viability counter screen (AID 743081);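 further: compound given together with 17beta-estradiol as the ER stimulus; nearly all actives have a fitted effect of over 45% in size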
[9] = qHTS assay to identify small molecule that activate the aryl hydrocarbon receptor (AhR) signaling pathway - cell viability counter screen (AID 743086)
In short: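 HepG2-AhR-luc (HG2L7.5c1) cells, 4000/well, were preincubated 5 h at 37C, exposed to compound in qHTS format for 24 hr at 37C, then given CellTiter-Fluor for 30 min; viability was read as fluorescence in the reporter wells.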

[10] = qHTS assay to identify small molecule antagonists of the estrogen related receptor (ERR) signaling pathway from Tox21 library - cell viability counter screen (AID 1224834); further: nearly all actives have a fitted effect of over 30% in size
In short: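 ERR reporter cells were plated 6 h before compound addition, then exposed to test compounds in DMSO for 17.5 h at 37 C. Viability was read as CellTiter-Fluor fluorescence after a 30-minute incubation at 37 C.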

[11] = qHTS assay to identify small molecule antagonists of the estrogen related receptor signaling pathway with the pleiotropic PPARgamma coactivator (PGC) from Tox21 10K library - cell viability counter screen (AID 1224840; active means well fitted cell-killing curve with a large enough effect in the repeat runs, not every such curve was filed as active; further: nearly all actives have a fitted effect of over 40% in size)
In short: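 PGC/ERR cells were seeded at 2,000 cells/well and left 6 hours at 37 C/5% CO2 before pin-tool addition of compounds in DMSO. After 17.5 hours at 37 C, CellTiter-Fluor was added and fluorescence read 30 minutes later.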

[12] = qHTS assay to identify small molecule antagonists of the estrogen related receptor signaling pathway with the pleiotropic PPARgamma coactivator (PGC) from Tox21 10K library (AID 1224841; call rule not given here; further: actives are mostly falling curves and most rising ones were filed inactive; nearly all actives have a fitted effect of over 50% in size)
In short: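 PGC/ERR reporter cells were seeded at 2,000 cells/well and held 6 hours at 37 C/5% CO2 before pin-tool addition of compounds in DMSO. After 18 hours at 37 C, One-Glo was added and luminescence read after 30 minutes at room temperature.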

[13] = qHTS assay to identify small molecule agonists of the estrogen related receptor signaling pathway with the pleiotropic PPARgamma coactivator (PGC) from Tox21 10K library (AID 1224842); further: nearly all actives have a fitted effect of over 15% in size
In short: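 PGC/ERR reporter cells (NTP line) were seeded 2,000 per well, rested 6 h at 37 C/5% CO2, then pin-dosed with compounds in DMSO for 18 h at 37 C; luciferase read by One-Glo luminescence after 30 min at room temperature.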

[14] = qHTS assay to identify small molecule antagonists of the estrogen related receptor (ERR) signaling pathway from Tox21 library (AID 1224848); further: nearly all actives have a fitted effect of over 50% in size
In short: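 Cells: ERR line, 2,000/well; 6 h preincubation 37 C/5% CO2. Cpd in DMSO via pin tool; 18 h, 37 C. ONE-Glo, 30 min RT, luminescence.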

[15] = qHTS assay to identify small molecule agonists of the estrogen related receptor (ERR) signaling pathway from Tox21 library (AID 1224849; calls by dose curve; further: nearly all actives have a fitted effect of over 15% in size); conditions: ERR reporter cell line, ONE-Glo luciferase, 18 h
In short: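 ERR reporter cell line (NTP) seeded, rested 6 h at 37 C/5% CO2, then pinned with Tox21 compounds in DMSO. After 18 h at 37 C, ONE-Glo luciferase luminescence was read following 30 min at room temperature.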

[16] = qHTS assay to identify small molecule antagonists of the estrogen receptor alpha (ER-alpha) signaling pathway using the BG1 cell line in the presence of 0.1 nM 17-beta-estradiol - cell viability counter screen (AID 1259241); further: nearly all actives have a fitted effect of over 40% in size
In short: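 Cells were plated and left 24 hr, compounds in DMSO were pinned in, 17beta-estradiol was added to 0.1 nM final, and after 22 hr CellTiter-Fluor reagent was added for 30 min before fluorescence was read.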

[17] = qHTS assay to identify small molecule antagonists of the androgen receptor (AR) signaling pathway using the MDA cell line in the presence of 0.5 nM R1881 - cell viability counter screen (AID 1259242); further: nearly all actives have a fitted effect of over 45% in size
In short: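 MDA-kb2 cells (human breast carcinoma, stably carrying MMTV-luciferase reporter) were exposed to compounds with 0.5 nM R1881 (final) for 16 hr at 37C, 0% CO2; viability then read as live-cell protease fluorescence (CellTiter-Fluor, 30 min) in the same wells.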

[18] = qHTS assay to identify small molecule phospholipidosis (PLD) inducers (AID 1259344; active means well fitted curve in the direction sought with a large enough effect; an effect the other way counts as inactive or inconclusive)
In short: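 HepG2 cells on collagen I, attached 4 h at 37 C, were co-treated with compound and LipidTOX Red dye for 24 h at 37 C, then fixed with paraformaldehyde plus Hoechst 33342 and imaged by high-content microscopy for phospholipid accumulation.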

[19] = target: Nuclear receptor subfamily 1 group I member 2 (Homo sapiens) (UniProt O75469); experiment: Human pregnane X receptor (PXR) small molecule agonists, qHTS assay (AID 1346982); further: nearly all actives have a fitted effect of over 35% in size
Chain of Nuclear receptor subfamily 1 group I member 2 (Homo sapiens) (O75469 whole entry, looked up): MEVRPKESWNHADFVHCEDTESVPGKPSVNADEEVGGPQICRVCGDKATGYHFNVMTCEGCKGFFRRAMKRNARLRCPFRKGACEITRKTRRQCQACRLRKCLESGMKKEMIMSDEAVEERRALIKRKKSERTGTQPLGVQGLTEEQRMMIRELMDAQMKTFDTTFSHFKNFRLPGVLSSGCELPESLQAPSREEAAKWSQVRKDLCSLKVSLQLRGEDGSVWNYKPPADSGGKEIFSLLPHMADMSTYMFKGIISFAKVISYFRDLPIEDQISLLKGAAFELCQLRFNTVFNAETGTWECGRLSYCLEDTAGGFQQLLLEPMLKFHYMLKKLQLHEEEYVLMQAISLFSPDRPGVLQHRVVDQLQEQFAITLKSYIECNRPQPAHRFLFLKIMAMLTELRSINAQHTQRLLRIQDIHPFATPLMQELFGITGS
In short: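 PXR-Luc HepG2 cells (CYP3A4 promoter-driven luciferase) were seeded in medium with 5% charcoal-stripped FBS, left 5 hr at 37 C, then exposed to compounds in DMSO for 24 hr. Luminescence was read after ONE-Glo addition.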

[20] = target: Acetylcholinesterase (Homo sapiens) (UniProt P22303); experiment: Acetylcholinesterase (AChE) small molecule antagonists: colormetric cell-based qHTS assay (AID 1347395; calls by dose curve; further: nearly all actives have a fitted effect of over 30% in size)
Chain of Acetylcholinesterase (Homo sapiens) (P22303 whole entry, looked up): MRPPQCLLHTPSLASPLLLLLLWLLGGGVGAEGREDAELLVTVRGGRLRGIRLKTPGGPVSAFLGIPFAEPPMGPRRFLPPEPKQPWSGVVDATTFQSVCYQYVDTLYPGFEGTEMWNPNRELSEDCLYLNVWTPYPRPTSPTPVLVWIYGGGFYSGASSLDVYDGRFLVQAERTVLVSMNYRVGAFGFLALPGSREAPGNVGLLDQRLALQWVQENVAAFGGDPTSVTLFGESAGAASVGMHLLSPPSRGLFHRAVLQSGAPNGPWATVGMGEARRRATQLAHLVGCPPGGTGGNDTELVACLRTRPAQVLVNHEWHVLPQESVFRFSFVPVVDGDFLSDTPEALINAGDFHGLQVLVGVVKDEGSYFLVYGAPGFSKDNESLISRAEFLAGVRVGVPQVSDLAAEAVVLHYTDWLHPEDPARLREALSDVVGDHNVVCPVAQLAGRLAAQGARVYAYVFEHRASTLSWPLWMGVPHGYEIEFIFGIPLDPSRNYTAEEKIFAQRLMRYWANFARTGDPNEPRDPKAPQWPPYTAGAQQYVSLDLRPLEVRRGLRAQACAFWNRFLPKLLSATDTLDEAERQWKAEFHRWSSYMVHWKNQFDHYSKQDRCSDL
In short: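 Cells (SH-SY5Y, 2,000 per well) are seeded and left overnight at 37 C. Compound is added for 30 min, then DTNB and acetylthiocholine for a further 90 min at 37 C before absorbance-based thiocholine detection.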

[21] = target: Acetylcholinesterase (Homo sapiens) (UniProt P22303); experiment: Acetylcholinesterase (AChE) small molecule antagonists: enzyme-based qHTS assay (AID 1347397; calls by dose curve; further: nearly all actives have a fitted effect of over 55% in size); conditions: Potency: AChE enzyme activity inhibition; outcome: AChE enzyme activity inhibition
In short: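 Recombinant human AChE, dispensed at 50 mU/mL, was preincubated with Tox21 10K compounds or DMSO vehicle for 30 min at room temperature. DTNB plus acetylthiocholine was then added, and thiocholine was measured colorimetrically after a further 10 min.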

[22] = target: Acetylcholinesterase (Homo sapiens) (UniProt P22303); experiment: Acetylcholinesterase (AChE) small molecule antagonists: fluorescence cell-based qHTS assay (AID 1347398; calls by dose curve; further: nearly all actives have a fitted effect of over 50% in size); conditions: Potency: AChE activity; outcome: AChE activity
In short: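 Human SH-SY5Y cells were plated overnight at 37 C, exposed to compound for 30 min at 37 C, 5% CO2, then given acetylthiocholine plus Thiolite Green for 40 min at room temperature; thiocholine fluorescence (Ex/Em 490/520 nm) reports endogenous AChE activity.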

[23] = target: Acetylcholinesterase (Homo sapiens) (UniProt P22303); experiment: Acetylcholinesterase (AChE) small molecule antagonists: enzyme-based qHTS assay with human liver microsomes (AID 1347399; calls by dose curve; further: nearly all actives have a fitted effect of over 60% in size); conditions: Potency: qHTS inhibition; outcome: qHTS inhibition
In short: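 Recombinant human AChE (50 mU/mL in the enzyme mix) and human liver microsomes (0.25 mg/mL final) were preincubated with compound and NADPH (0.25 mg/mL final) for 30 min at 37 C. Acetylthiocholine/DTNB was then added; thiocholine was read colorimetrically after 10 min at room temperature.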
On the % scale 0 is the no-effect control and ±100 the full control effect.

O=C(O)/C=C\C(=O)O
inactive: Potency [1] | Potency [2] | Potency [3] | Potency [4] | Potency [5] | Potency [6] | Potency [7] | Potency [8] | Potency [9] | Potency [10] | Potency [11] | Potency [12] | Potency [13] | Potency [14] | activity change, positive = activation ([15]; at 42.5 µM (top of the series)) 6.09% | activity change, positive = activation ([15]; at 92.4 µM (top of the series)) 3.24% and 1.53% | Potency [16] | Potency [17] | Potency [18] | Potency [19] | Potency [20] | Potency [21] | Potency [22] | Potency [23]
